Experimental data taken from PubChem BioAssay (NCATS).
Results filed as inconclusive are left out. The source made the active and inactive calls. Unless noted, calls come from the whole dose curve; as a rule, active = well fitted curve in the direction sought with a large enough effect; inconclusive = small, poorly fitted or top-dose-only effect, or another doubt; inactive = no such curve, though single readings can be large; an effect the other way counts as inactive or inconclusive.

Legend:
[1] = target: Pyruvate kinase PKM (Homo sapiens) (UniProt P14618); test: qHTS Assay for Activators of Human Muscle Pyruvate Kinase (AID 954; active = well fitted curve in the direction sought with a large enough effect, not every such curve was filed as active); conditions: purified human muscle pyruvate kinase, luciferase-coupled luminescence, 1 h; series mostly up to 57.5 µM
Summary of the method: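 Human PKM2 activity is measured as ATP generation, detected by luciferase-coupled luminescence. The enzyme (0.1 nM) acts on 0.5 mM PEP and 0.1 mM ADP for 1 h at ambient temperature; data are normalized to uninhibited and full-inhibition wells.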

[2] = MultiTox-Fluor Cytotoxicity Assay - LYMP1-001 - Dead Cells (AID 946); conditions: LYMP1-001 lymphoblastoid cells, dead-cell protease fluorescence; series mostly up to 92.2 µM
Summary of the method: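 Cytotoxicity as increased dead-cell protease fluorescence (bis-AAF-R110, 485/520 nm), read 60 min after MultiTox-Fluor reagent. Human lymphoblastoid line exposed 16 h; Hill-fitted AC50, with DMSO as 0% and 15 uM tetraoctylammonium bromide as 100%.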

[3] = MultiTox-Fluor Cytotoxicity Assay - LYMP1-001 - Live Cells (AID 947); conditions: LYMP1-001 lymphoblastoid cells, live-cell protease fluorescence viability; series mostly up to 92.2 µM
[4] = Cell Viability - LYMP1-002 - Assay at 16 hr (AID 948); conditions: LYMP1-002 lymphoblastoid cell viability; series mostly up to 92.2 µM
Summary of the method: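 LYMP1-002 human lymphoblastoid cells, 2500/well; 5 hr 37 C; cpd 16 hr 37 C; CellTiter-Glo 30 min RT; luminescence (ATP). Concentration-response, Hill-fit AC50. Pos ctrl tetraoctylammonium bromide.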

[5] = MultiTox-Fluor Cytotoxicity Assay - LYMP1-002 - Live Cells (AID 955); conditions: LYMP1-002 lymphoblastoid live-cell protease fluorescence viability; series mostly up to 46.1 µM;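 note: cells exposed to compound for 16 hours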
Summary of the method: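 Cytotoxicity in the human lymphoblastoid line LYMP1-002 is measured as loss of live-cell protease activity after 16 h treatment in complete culture medium. AC50 is derived from Hill-equation fits of qHTS concentration-response data.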

[6] = MultiTox-Fluor Cytotoxicity Assay - LYMP1-002 - Dead Cells (AID 960); conditions: LYMP1-002 lymphoblastoid cells, dead-cell protease fluorescence; series mostly up to 46.1 µM; note: nearly all actives have a fitted effect of over 60% in size; note: potency is the fitted concentration of half-maximal effect
Summary of the method: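 Acute cytotoxicity in a human lymphoblastoid line is scored as rising dead-cell protease signal after 16 hr exposure at 37 C, measured fluorometrically (485/520).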

[7] = MultiTox-Fluor Cytotoxicity Assay - LYMP1-003 - Dead Cells (AID 961); conditions: LYMP1-003 lymphoblastoid cells, dead-cell protease fluorescence; series mostly up to 92.2 µM; note: nearly all actives have a fitted effect of over 70% in size; note: potency is the fitted concentration of half-maximal effect
Summary of the method: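 Dead-cell protease release, detected as bis-AAF-R110 fluorescence at 485/520 nm, was measured in LYMP1-003 cells after 16 h compound treatment at 37 C. AC50 values came from Hill-modeled qHTS curves normalized to DMSO (0%) and 15 uM tetraoctylammonium bromide (100%).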

[8] = MultiTox-Fluor Cytotoxicity Assay - LYMP1-003 - Live Cells (AID 962); conditions: LYMP1-003 lymphoblastoid cells, MultiTox-Fluor live-cell protease fluorescence; series mostly up to 92.2 µM;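 note: cells exposed to compound for 16 hours at 37 °C; cytotoxic hits lower the live-cell protease signal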
Summary of the method: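 Cells plated at 2500 per well and incubated 5 hr; compounds added and incubated 16 hr at 37 C; MultiTox-Fluor reagent added for 60 min at room temperature; fluorescence of liberated AFC measured at 405/510 nm.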

[9] = Cell Viability - LYMP1-003 - Assay at 24 hr (AID 963); conditions: LYMP1-003 lymphoblastoid cell viability; series mostly up to 92.2 µM
Summary of the method: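 Acute toxicity in LYMP1-003 lymphoblastoid cells: 24 hr compound treatment at 37 C, ATP measured with CellTiter-Glo after 30 min at room temperature. AC50 derived by fitting the Hill equation to qHTS titrations.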

[10] = Cell Viability - LYMP1-003 - Assay at 40 hr (AID 964); conditions: LYMP1-003 lymphoblastoid viability; series mostly up to 92.2 µM; note: nearly all actives have a fitted effect of over 60% in size; note: potency is the fitted concentration of half-maximal effect
Summary of the method: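 This qHTS cytotoxicity screen treats human lymphoblastoid cells (LYMP1-003) with compounds for 40 hr and quantifies cellular ATP via luciferase luminescence.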

[11] = Cell Viability - LYMP2-004 (AID 966); conditions: LYMP2-004 lymphoblastoid cell viability, qHTS; series mostly up to 92.2 µM; note: nearly all actives have a fitted effect of over 65% in size; note: potency is the fitted concentration of half-maximal effect
Summary of the method: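 Acute toxicity is scored as a concentration-dependent drop in intracellular ATP, quantified by luciferase luminescence, in human lymphoblastoid cells exposed to compound for 24 hr. AC50 derives from Hill-equation modelling.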

[12] = Cell Viability - LYMP2-009 (AID 968); conditions: LYMP2-009 lymphoblastoid cell viability; series mostly up to 92.2 µM;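 note: cells exposed to compound for 24 h at 37 °C; nearly all actives have a fitted effect of over 55% in size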; note: potency is the fitted concentration of half-maximal effect
[13] = Cell Viability - LYMP2-011 (AID 969); conditions: LYMP2-011 lymphoblastoid cells viability; series mostly up to 92.2 µM; note: nearly all actives have a fitted effect of over 60% in size
Summary of the method: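 Acute toxicity is scored as a concentration-dependent drop in intracellular ATP of a human lymphoblastoid line after 24 hr treatment. Values are AC50s modeled with the Hill equation.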

[14] = Cell Viability - LYMP2-013 (AID 970); conditions: LYMP2-013 lymphoblastoid cells viability; series mostly up to 92.2 µM;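 note: cells exposed to compound for 24 h at 37 °C; nearly all actives have a fitted effect of over 55% in size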
Summary of the method: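 Acute toxicity was measured in human lymphoblastoid cells (2500/well) exposed to compound titrations for 24 hr, with ATP luminescence (CellTiter-Glo) as read-out and AC50 fitted by Hill equation.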

[15] = Cell Viability - LYMP2-015 (AID 971); conditions: LYMP2-015 lymphoblastoid cell viability; series mostly up to 92.2 µM; note: nearly all actives have a fitted effect of over 55% in size
Summary of the method: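 Acute toxicity was scored as a concentration-dependent drop in intracellular ATP in lymphoblastoid cells after 24 hr compound exposure in complete medium. Detection used CellTiter-Glo luciferase luminescence.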

[16] = Cell Viability - LYMP2-017 (AID 972); conditions: LYMP2-017 lymphoblastoid cell viability; series mostly up to 92.2 µM;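 note: cells exposed to compound for 24 hours at 37 °C; nearly all actives have a fitted effect of over 55% in size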
Summary of the method: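 Steps: plate 2500 lymphoblastoid cells per well; incubate 5 hr at 37 C; add compound across a concentration series and incubate 24 hr at 37 C; add CellTiter-Glo and read luminescence after 30 min at room temperature; fit Hill curves for AC50.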

[17] = Cell Viability - LYMP2-019 (AID 973); conditions: LYMP2-019 lymphoblastoid cell line viability; series mostly up to 92.2 µM
Summary of the method: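 Cells plated at 2500/well and allowed 5 hr at 37 C before compound addition. After 24 hr incubation, CellTiter-Glo reagent was added, plates sat 30 min at room temperature, and luminescence was recorded.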

[18] = Cell Viability - LYMP2-021 (AID 974); conditions: LYMP2-021 lymphoblastoid cells viability; series mostly up to 92.2 µM
Summary of the method: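 Concentration-response cytotoxicity in a human lymphoblastoid line: 24 hr treatment at 37 C in complete culture medium, tetraoctylammonium bromide as positive control, luminescent ATP quantitation as viability measure.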

[19] = target: Pyruvate kinase PKM (Homo sapiens) (UniProt P14618); test: qHTS Assay for Inhibitors of Human Muscle Pyruvate Kinase (AID 958); conditions: purified human PKM enzyme activity
Summary of the method: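 A coupled luminescent readout tracked ATP made from ADP by purified PKM2. Final conditions included 0.1 nM enzyme, PEP and ADP at 0.5 and 0.1 mM, pH 7.2 imidazole buffer with BSA, and a one-hour room-temperature reaction.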

[20] = target: Pyruvate kinase (Leishmania mexicana) (UniProt Q27686); test: qHTS Validation Assay for Activators of Leishmania Mexicana Pyruvate Kinase (AID 959); conditions: purified L. mexicana pyruvate kinase, enzyme activity; series mostly up to 57.5 µM
Summary of the method: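 Eight-point qHTS titrations; enzyme 0.2 nM LmPYK (E451W mutant); substrates 0.5 mM PEP, 0.1 mM ADP; 7 mM MgCl2; 1 h room temperature; PKLight luminescence normalized to neutral control.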

Measured: Potency

Chain of Pyruvate kinase PKM (Homo sapiens) (P14618 whole entry, looked up): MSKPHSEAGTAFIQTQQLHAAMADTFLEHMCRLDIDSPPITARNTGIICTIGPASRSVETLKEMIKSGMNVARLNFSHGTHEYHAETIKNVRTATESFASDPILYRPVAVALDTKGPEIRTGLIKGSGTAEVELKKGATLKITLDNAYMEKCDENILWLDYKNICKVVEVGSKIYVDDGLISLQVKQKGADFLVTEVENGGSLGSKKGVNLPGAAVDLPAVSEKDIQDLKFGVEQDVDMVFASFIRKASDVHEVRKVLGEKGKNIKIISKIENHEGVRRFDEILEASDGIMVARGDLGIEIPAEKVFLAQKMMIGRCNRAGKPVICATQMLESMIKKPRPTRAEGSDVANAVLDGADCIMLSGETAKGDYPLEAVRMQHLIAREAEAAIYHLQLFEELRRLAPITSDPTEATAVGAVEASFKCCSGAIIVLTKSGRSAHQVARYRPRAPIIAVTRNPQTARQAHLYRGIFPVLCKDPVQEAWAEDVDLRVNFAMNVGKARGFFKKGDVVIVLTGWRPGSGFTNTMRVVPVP
Chain of Pyruvate kinase (Leishmania mexicana) (Q27686 2-499 E452W): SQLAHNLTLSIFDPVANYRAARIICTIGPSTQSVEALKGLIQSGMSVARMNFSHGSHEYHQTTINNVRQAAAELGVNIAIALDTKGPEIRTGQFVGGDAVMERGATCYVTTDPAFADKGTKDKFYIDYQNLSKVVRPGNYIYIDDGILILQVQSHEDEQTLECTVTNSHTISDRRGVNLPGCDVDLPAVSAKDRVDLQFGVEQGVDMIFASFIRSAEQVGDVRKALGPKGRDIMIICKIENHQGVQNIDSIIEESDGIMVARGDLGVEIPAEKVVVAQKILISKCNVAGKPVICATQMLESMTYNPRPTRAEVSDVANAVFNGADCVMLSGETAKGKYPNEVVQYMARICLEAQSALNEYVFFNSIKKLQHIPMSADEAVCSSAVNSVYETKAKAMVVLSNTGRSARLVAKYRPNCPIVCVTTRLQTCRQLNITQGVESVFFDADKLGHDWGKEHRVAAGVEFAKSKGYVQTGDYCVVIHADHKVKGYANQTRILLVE

Cc1nc2sccn2c(=O)c1CCN1CCC(=C(c2ccc(F)cc2)c2ccc(F)cc2)CC1
inactive: [1]

CN(C)CCCN1c2ccccc2Sc2ccccc21
inactive: [1]

NC(=O)N1c2ccccc2C=Cc2ccccc21
inactive: [2] | [3] | [4] | [1] | [5] | [6] | [7] | [8] | [9] | [10] | [11] | [12] | [13] | [14] | [15] | [16] | [17] | [18]

COc1ccc(CN(CCN(C)C)c2ccccn2)cc1
inactive: [2] | [3] | [4] | [1] | [5] | [6] | [7] | [8] | [9] | [10] | [11] | [12] | [13] | [14] | [15] | [16] | [17] | [18]

CCCOc1ccccc1-c1nc2n[nH]nc2c(=O)[nH]1
inactive: [1]

CCCN(CCC)CCc1cccc2c1CC(=O)N2
inactive: [1]

CCN(CC)CCNC(=O)c1cc(S(C)(=O)=O)ccc1OC
inactive: [1]

C[C@]12C=CC(=O)C=C1CC[C@H]1[C@@H]3C[C@@H](O)[C@](O)(C(=O)CO)[C@@]3(C)C[C@H](O)[C@@]12F
inactive: [1]

COc1cc(C(=O)OCCCN2CCCN(CCCOC(=O)c3cc(OC)c(OC)c(OC)c3)CC2)cc(OC)c1OC
inactive: [1]

CCCCNc1ccc(C(=O)OCCN(C)C)cc1
inactive: [1]

CCCCNC(=O)NS(=O)(=O)c1ccc(C)cc1
inactive: [2] | [3] | [4] | [1] | [5] | [6] | [7] | [8] | [9] | [10] | [11] | [12] | [13] | [14] | [15] | [16] | [17] | [18]

O=C1NCN(c2ccccc2)C12CCN(CCCC(c1ccc(F)cc1)c1ccc(F)cc1)CC2
inactive: [1]

Cc1nc2ccccn2c(=O)c1CCN1CCC(C(=O)c2ccc(F)cc2)CC1
inactive: [1]

CN(C)CC/C=C1\c2ccccc2COc2ccccc21
inactive: [1]

O=C(CCCN1CCC(O)(c2cccc(C(F)(F)F)c2)CC1)c1ccc(F)cc1
inactive: [1]

NC(=Nc1ccccc1)Nc1ccccc1
inactive: [2] | [3] | [4] | [5] | [6] | [7] | [8] | [9] | [10] | [11] | [12] | [13] | [14] | [15] | [16] | [17] | [18]

COc1cc(Cc2cnc(N)nc2N)cc(OC)c1OC
inactive: [2] | [3] | [4] | [1] | [5] | [6] | [7] | [8] | [9] | [10] | [11] | [12] | [13] | [14] | [15] | [16] | [17] | [18]

CN(C(=O)CCCOc1ccc2[nH]c(=O)ccc2c1)C1CCCCC1
inactive: [1]

COC(=O)[C@H]1[C@H]2C[C@@H]3c4[nH]c5cc(OC)ccc5c4CCN3C[C@H]2C[C@@H](OC(=O)c2cc(OC)c(OC)c(OC)c2)[C@@H]1OC
inactive: [4] | [1] | [8]
active: [6] 31.6 µM | [7] 50.1 µM | [10] 39.8 µM

C[n+]1cc2c3c(ccc2c2ccc4cc5c(cc4c21)OCO5)OCO3
inactive: [20]
active: [19] 10 µM

Nc1ncn([C@@H]2O[C@H](CO)[C@@H](O)[C@H]2O)c(=O)n1
active: [10] 12.6 µM | [11] 12.6 µM | [12] 15.8 µM
